# Data as given in PubChem BioAssay (Tox21).
# Results filed as inconclusive are left out. A number with no mark means an inactive call. Activity calls are given as the source filed them. Calls follow the shape of the full dose curve. Peptide text beside a SMILES is read from it.
# Biological target: 5-hydroxytryptamine receptor 2A (Homo sapiens) (UniProt P28223)
# Assay: 5-hydroxytryptamine receptor 2A (HTR2A) small molecule agonists, cell-based qHTS assay (AID 1963587); also: nearly all actives have a fitted effect of over 30% in size
# Settings: HTR2A-CHO cells, calcium flux fluorescence, agonist mode; series mostly up to 76.8 µM; activation: at the top concentration
# From the text: National Center for Advancing Translational Sciences [NCATS]
# Division of Preclinical Innovation [DPI]
# U.S. Environmental Protection Agency [EPA]
# National Institutes of Environmental Health Sciences [NIEHS]
# National Toxicology Program [NTP]
# U.S. Food and Drug Administration [FDA]
# The HTR2A receptor is a subtype of the 5-HT2 receptor that belongs to the serotonin receptor family and is a G protein-coupled receptor (GPCR). The HTR2A-CHO cell line stably expressing human 5-hydroxytryptamine receptor 2A (HTR2A) can be used for screening agonists of interactions between 5-HT2 and its ligands. The HTR2A-CHO calcium flux assay is a homogeneous fluorescence-based assay for detecting the intracellular calcium level using FDSS kinetic plate reader system.
# HTR2A-CHO cells were dispensed at 2000 cells/3uL/well in 1536-well black-clear bottom plates using a Multidrop Dispenser. After the assay plates were incubated at a 37 C/5% CO2 incubator for 18 h, 3 uL of Dye Loading Buffer was transferred to the assay plate by a Flying Reagent Dispenser. The assay plates were incubated at 37 C for 1h. For agonist mode, 23 nL of compounds dissolved in DMSO, positive controls or DMSO only was transferred to the assay plate by a pin tool. The fluorescence intensity in the plates was measured using FDSS 7000EX kinetic plate reader for 2 min at 1 sec intervals.
# % is scaled to controls: 0 for no effect and ±100 for the full control effect; potency is read from the fitted curve at half-maximal effect.
# Sequence of 5-hydroxytryptamine receptor 2A (Homo sapiens) (P28223 whole entry, looked up): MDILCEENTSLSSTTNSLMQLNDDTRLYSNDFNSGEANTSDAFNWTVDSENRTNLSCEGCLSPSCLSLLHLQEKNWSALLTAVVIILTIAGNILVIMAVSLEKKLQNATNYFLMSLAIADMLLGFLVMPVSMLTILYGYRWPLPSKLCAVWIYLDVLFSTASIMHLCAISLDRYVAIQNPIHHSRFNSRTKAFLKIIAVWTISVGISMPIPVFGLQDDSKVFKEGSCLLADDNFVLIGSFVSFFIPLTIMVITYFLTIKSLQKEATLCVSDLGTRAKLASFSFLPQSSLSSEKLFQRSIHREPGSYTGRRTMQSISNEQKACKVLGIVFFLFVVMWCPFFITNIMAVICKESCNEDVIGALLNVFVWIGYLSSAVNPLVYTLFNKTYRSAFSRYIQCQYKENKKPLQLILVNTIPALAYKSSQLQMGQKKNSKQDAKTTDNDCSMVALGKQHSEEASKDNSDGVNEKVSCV
Compound,activation,Potency
Cc1ccc(-c2c(Cl)nc(C#N)n2S(=O)(=O)N(C)C)cc1,4.28%,–
CCC(C)Br (stereo not given),-0.68%,–
CC(C)N(CCC(C(N)=O)(c1ccccc1)c1ccccn1)C(C)C (stereo not given),10.4% [at 35.6 µM],–
CC(=O)N[C@@H](CO)C(=O)N[C@@H](CC(=O)O)C(=O)N[C@@H](CCCCN)C(=O)N1CCC[C@H]1C(=O)O (Ac-SDKP-OH),0.904% [at 35.6 µM],–
COC(=O)C(C)N(C(=O)Cc1ccccc1)c1c(C)cccc1C (stereo not given),14.5%,–
CCC(C)(C)C(=O)OC1=C(c2ccc(Cl)cc2Cl)C(=O)OC12CCCCC2,0.284%,–
COP(=O)(OC)SCn1c(=O)oc2cc(Cl)cnc21,-2.4%,–
N#CC(CCc1ccc(Cl)cc1)(Cn1cncn1)c1ccccc1 (stereo not given),12.9%,–
CC1(C)CCC(Cc2ccc(Cl)cc2)C1(O)Cn1cncn1 (stereo not given),–,49 µM (active)
Fc1cccc(Cl)c1CCl,0.713%,–
O=C(NC(=O)c1c(F)cccc1F)Nc1ccc(Oc2ccc(C(F)(F)F)cc2Cl)cc1F,0.381%,–
O=CCCl,-0.175%,–
CC1(c2ccc(Oc3ccccc3)cc2)OC(=O)N(Nc2ccccc2)C1=O (stereo not given),4.48%,–
BrCCCCBr,-0.0192%,–
COP(=O)(OC)O/C(C)=C/C(=O)N(C)C,-0.522%,–
COP(=S)(NC(C)C)Oc1ccc(C)cc1[N+](=O)[O-] (stereo not given),-3.26%,–
Brc1ccc(Oc2ccc(Br)cc2Br)c(Br)c1,-1.13%,–
CNC(=O)/C=C(\C)OP(=O)(OC)OC,0.147%,–
CCC(=O)C(CCN(C)C)(c1ccccc1)c1ccccc1,-12.3% [at 35.6 µM],–
N#CC(Br)(Br)C(N)=O,0.0568%,–

Compound,activation,Potency
[Cl][Sn]([c]1ccccc1)([c]1ccccc1)[c]1ccccc1,–,10.4 µM (active)
COP(N)(=S)OC,-2.87%,–
COCC(C)N(C(=O)CCl)c1c(C)csc1C (stereo not given),-0.923%,–
COc1cc(CC#N)cc(OC)c1OC,-0.144% [at 35.6 µM],–
ClP(Cl)(Cl)(Cl)Cl,2.37%,–
Oc1ccccc1Br,-6.47%,–
O=CC=O,0.178%,–
ClCc1ccccc1Cl,-2.47%,–
N#C/C(N)=C(/N)C#N,12.3%,–
S=C=NCc1ccccc1,-0.0824%,–
CSCC[C@H](NC(=O)[C@H](Cc1c[nH]c2ccccc12)NC(=O)CCNC(=O)OC(C)(C)C)C(=O)N[C@@H](CC(=O)O)C(=O)N[C@@H](Cc1ccccc1)C(N)=O,2.52% [at 35.6 µM],–
COC(=O)c1cc(Oc2ccc(Cl)cc2Cl)ccc1[N+](=O)[O-],-0.605%,–
CCCCC(=O)Cl,2.43%,–
CN1[C@@H]2CC[C@H]1CC(OC(=O)c1cc(Cl)cc(Cl)c1)C2 (stereo not given in full),0.324% [at 35.6 µM],–
O=C1C(Cl)C(CCl)CN1c1cccc(C(F)(F)F)c1 (stereo not given),19.9%,–
[O]=[Cd],-1.91%,–
CCCCCCC[CH2][Sn]([Cl])([Cl])[CH2]CCCCCCC,0.001%,–
Nc1nc(N)nc(N)n1,0.677%,–
O=C(O)c1ccc2[nH]cc(CCCCN3CC=C(c4ccccc4)CC3)c2c1,-18.4% [at 35.6 µM],–
CC(C)CC(C)N (stereo not given),9.87%,–
